Rows were chosen to be rich in hits. Some 2.3% of all compounds tested hit in one or more screens of this group.
CHRM1 agonist: human M1 muscarinic receptor agonism; CHO-K1 hM1, Fluo-8 calcium fluorescence, agonist mode; 0% DMSO, 100% acetylcholine EC100; AID 588814; activation, % at 3 µM; 360,000 compounds, 0.33% hits;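 active = activation above the run's mean compound activation plus 3 SD, cut at about 16% in these data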;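 note: peak over basal fluorescence ratio within a 140 s kinetic read after compound addition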
Target sequence (P11229 whole entry, looked up): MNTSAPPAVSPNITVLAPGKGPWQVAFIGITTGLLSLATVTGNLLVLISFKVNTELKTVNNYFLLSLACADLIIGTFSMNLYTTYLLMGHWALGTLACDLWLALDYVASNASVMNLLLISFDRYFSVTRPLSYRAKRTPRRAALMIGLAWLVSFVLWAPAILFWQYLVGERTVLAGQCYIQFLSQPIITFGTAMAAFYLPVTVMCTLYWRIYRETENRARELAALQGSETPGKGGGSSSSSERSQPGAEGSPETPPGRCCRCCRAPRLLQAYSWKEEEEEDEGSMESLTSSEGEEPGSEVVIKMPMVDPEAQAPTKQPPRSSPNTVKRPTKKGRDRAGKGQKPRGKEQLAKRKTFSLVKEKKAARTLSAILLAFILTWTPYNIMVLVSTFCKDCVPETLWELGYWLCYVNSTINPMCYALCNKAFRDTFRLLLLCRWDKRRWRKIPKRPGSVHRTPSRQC
CHRM1 antagonist: antagonists of human M1 muscarinic receptor | 360,000 compounds, 1.3% hits | CHO-K1 hM1, Fluo-8 calcium fluorescence, ACh EC80 antagonist | inhibition, % at 3 µM | P11229;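 active = percent inhibition above its own plate's cutoff, namely the mean of that plate's compound wells plus 3 SD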;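 note: peak over basal fluorescence ratio during 140 s after agonist addition; 0% = ACh EC80 plus DMSO and 100% = DMSO alone without agonist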
CHRM1 PAM: positive allosteric modulators of human M1 muscarinic receptor; P11229; CHO-K1 hM1, Fluo-8 calcium fluorescence, ACh EC20; 0% = ACh EC20, 100% = maximal ACh; activation, % at 3 µM; 360,000 compounds, 0.088% hits; in the data active = activation above about 19%, passing the limit was not always enough
M1 PAM parental: counter-screen for M1 PAMs: effect in parental CHO-K1 cells; activation, % at 3 µM; 360,000 compounds, 0.02% hits; AID 602247; ATP EC20, Fluo-8 calcium fluorescence; 0% at ATP EC20, 100% at ATP max;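 active = activation above the run cutoff, the mean activation of all test compounds plus 3 SD, cut at about 40% in these data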;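 note: peak over basal fluorescence ratio in a 140 s read after ATP addition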
CHO-K1 Ca antag: nonselective inhibitor or artifact in parental CHO-K1 cells; ATP-induced calcium, Fluo-8 fluorescence; inhibition, % at 3 µM; 360,000 compounds, 0.6% hits;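 active = inhibition above a per-plate cutoff, the plate's mean sample inhibition plus 3 SD, cut at about 24% in these data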;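 note: 0% = DMSO plus EC80 ATP and 100% = DMSO alone without ATP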
M1 ag parental: counter-screen for M1 agonists: effect in parental CHO-K1 cells. Fluo-8 calcium fluorescence; scaled to maximal ATP response, vehicle zero. activation, % at 3 µM. 360,000 compounds, 0.48% hits. AID 602248; in the data active = activation above about 15%;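 note: untransfected CHO-K1 host cells lacking M1 receptor as counterscreen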
Numbers without * were called inactive; . = no result given.

SMILES	CHRM1 agonist	CHRM1 antagonist	CHRM1 PAM	M1 PAM parental	CHO-K1 Ca antag	M1 ag parental
Cc1ccc(C(=O)c2ccccc2C(=O)OCC(=O)N2C(C)CCCC2C)cc1 (centres undefined)	-3	6	1	-1	-13	1
CCc1nc2ccc(C(=O)NCCCN(C)C)cn2c1N(C)CCCc1ccccc1	-7	10	-12	21	-1	3
CCC(C#CCN1CCOCC1)(CC)OCCC#N	-3	-9	8	16	-18	0
O=C(Nc1cccc(C(F)(F)F)c1)Oc1ccc(Cl)c2cccnc12	-1	42*	-16	-33	36*	16*
Nc1[nH]c(C(=O)c2ccccc2)c(-c2ccncc2)c1C(=O)NC1CC1	.	.	.	11	0	0
Cc1ccc(S(=O)(=O)N2CCN(C)CC2)cc1C	-5	0	-2	-1	-2	0
COc1cc(-c2nc(-c3ccc4c(c3)-c3ccccc3S4(=O)=O)c(-c3ccccc3)[nH]2)cc(OC)c1OC	-2	22	-5	-1	16	2
COC(=O)c1ccc(CSc2ncnc3c2oc2ccccc23)o1	-3	-17	9	15	-9	1
COC(=O)c1ccc(CN2CCCC(C(=O)Nc3ccc(-c4ccn[nH]4)cc3)C2)cc1 (centres undefined)	36*	12	-8	0	-17	7
C[C@@]12C(=O)Nc3ccccc3C(=O)N1[C@H]1c3cc(Cl)ccc3OC[C@@H]1[C@@H]2c1ccccc1	-5	33*	-28	-4	-12	0
COC(=O)c1ccc(C(=O)N(CCN(C)C)c2nc3c(Cl)cccc3s2)cc1	-1	-9	7	16	-3	1
COc1ccc(-n2nnnc2C(c2cc3ccccc3o2)N2CCN(C/C=C/c3ccccc3)CC2)cc1 (centres undefined)	-5	58*	-25	13	-21	1
Clc1ccc(C2=Nn3c(nnc3-c3cccnc3)SC2)s1	1	-3	10	-5	27*	0
CC1(C(=O)NCC2CCCCC2)CCN1CCc1ccccc1 (centres undefined)	-7	-16	7	8	1	0
COc1ccccc1NC(=O)CSc1nnc2ccccn12	6	-12	25*	11	-13	0
COc1ccc(CC(=O)Nc2ccccc2-c2ccccc2)cc1OC	-3	-2	1	19	0	5
Oc1cc(O)cc(/C=C/c2ccc(O)c(O)c2)c1	27*	-19	-6	-9	1	0
CCOC(=O)C1(CCOC)CCN(C/C=C/c2ccccc2OC)CC1	-5	17	-11	-1	31*	6
CC(C)(C)S(=O)(=O)N1C[C@H]2CC/C=C\C/C(c3ccccc3)=C\2[C@@H]1CCO	-5	4	-4	-11	1	0
O=C1OC(N2C(=O)CC[C@H]2C(=O)NCC2CCCO2)c2ccccc21 (some centres undefined)	-4	102*	2	12	8	1
Oc1ccccc1N1CCN(CC(O)COC2CCCc3ccccc32)CC1 (centres undefined)	-11	39*	-29	-9	1	2
C[C@H](O)[C@@H]1C(=O)N2CCc3ccc(-c4ccccc4)cc3[C@@H]2C[C@@H]1N(C)C(=O)NC1CCCCC1	-9	42*	-10	15	-13	0
CCCc1nc2oc3c(Cl)ncnc3c2c2c1CCCC2	-7	52*	-24	19	-6	0
CCOC(=O)c1ccc(NC(=O)N2CCN(c3cccc(OC)c3)CC2)cc1	-1	44*	-7	2	-3	13
COc1ccc(CC(=O)NC(=S)Nc2cccc(CO)c2)cc1	29*	-7	5	23	-18	13
O=C(Nc1cccc(C(=O)NC2CC2)c1)c1ccc(Cl)c(S(=O)(=O)N2CCOCC2)c1	-3	13	-7	-9	-4	3
COC(=O)c1ccc(CN2CCCC(CCC(=O)NCc3ccc(C)o3)C2)cc1 (centres undefined)	53*	87*	-29	27	-10	0
CCCCn1nnnc1C(c1cccc2ccccc12)N1CCN(C/C=C/c2ccccc2)CC1 (centres undefined)	-5	95*	-25	0	14	1

Source: PubChem BioAssay
